# Data from PubChem BioAssay.
# Some of the results follow. Activity calls are given as the source filed them. Unless noted, no stated cut-off is given here; in the data, active means activity above about 50%; inactive means the rest.
# Legend:
# [1] = biological target: PEG-3 (UniProt Q6IN02); test: Peg3 promoter luciferase inhibitors, potency, dose response, cell-based, HeLa, CREF/GAPDH counter-screen panel (AID 624167); settings: HeLa PEG-Prom luciferase reporter, overnight, CREF/GAPDH counter-screens; run 1, dose range 1, at 100 µM (top of the series)
# Chain of PEG-3 (Q6IN02 whole entry, looked up): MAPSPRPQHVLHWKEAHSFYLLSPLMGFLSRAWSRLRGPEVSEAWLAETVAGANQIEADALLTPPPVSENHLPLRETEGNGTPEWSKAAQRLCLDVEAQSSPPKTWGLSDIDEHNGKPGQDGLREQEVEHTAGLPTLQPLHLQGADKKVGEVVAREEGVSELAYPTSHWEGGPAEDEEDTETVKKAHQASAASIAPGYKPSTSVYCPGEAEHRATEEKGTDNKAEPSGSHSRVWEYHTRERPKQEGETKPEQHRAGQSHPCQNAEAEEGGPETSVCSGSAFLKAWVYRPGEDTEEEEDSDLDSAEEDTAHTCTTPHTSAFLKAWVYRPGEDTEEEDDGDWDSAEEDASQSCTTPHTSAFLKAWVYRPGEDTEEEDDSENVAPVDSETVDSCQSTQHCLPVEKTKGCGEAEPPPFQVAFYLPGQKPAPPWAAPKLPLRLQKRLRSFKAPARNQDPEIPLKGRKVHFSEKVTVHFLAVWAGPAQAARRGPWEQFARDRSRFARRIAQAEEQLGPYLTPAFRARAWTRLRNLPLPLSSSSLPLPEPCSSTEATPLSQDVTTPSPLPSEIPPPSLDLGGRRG
# [2] = biological target: PEG-3 (UniProt Q6IN02); test: as above; settings: HeLa PEG-Prom luciferase reporter, overnight, CREF/GAPDH counter-screens; run 2, dose range 1, at 100 µM (top of the series)
# [3] = biological target: Tumor necrosis factor receptor superfamily member 10B (Homo sapiens) (UniProt O14763); test: caspase-8 TRAIL sensitization, hit retest, confirmation, cell-based, NB7+caspase-8, with/without TRAIL, luminescence panel (AID 651596); settings: NB7 neuroblastoma + caspase-8, TRAIL sensitization, luminescence viability, with TRAIL, mean of runs, at 10 µM, stronger effect = higher value
# Chain of Tumor necrosis factor receptor superfamily member 10B (Homo sapiens) (O14763 whole entry, looked up): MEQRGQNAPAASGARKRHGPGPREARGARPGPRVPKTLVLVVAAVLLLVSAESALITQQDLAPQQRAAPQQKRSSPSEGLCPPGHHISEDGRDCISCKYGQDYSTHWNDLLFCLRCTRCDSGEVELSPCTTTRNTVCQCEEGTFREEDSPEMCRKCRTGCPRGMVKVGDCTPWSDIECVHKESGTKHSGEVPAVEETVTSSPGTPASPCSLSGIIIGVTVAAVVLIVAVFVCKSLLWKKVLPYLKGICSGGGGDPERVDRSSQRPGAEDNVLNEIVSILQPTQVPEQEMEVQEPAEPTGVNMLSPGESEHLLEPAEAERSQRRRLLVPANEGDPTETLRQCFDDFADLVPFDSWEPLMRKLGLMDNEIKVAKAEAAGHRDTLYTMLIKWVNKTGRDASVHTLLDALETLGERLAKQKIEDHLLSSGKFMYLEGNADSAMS
# [4] = as above; settings: NB7 neuroblastoma + caspase-8, without TRAIL, luminescence viability, without TRAIL, mean of runs, at 10 µM
# [5] = inhibitors of PAF-induced NFkB signaling in CF airway cells, dose response, cell-based, uHTS hits, panel, cytotoxicity readout (AID 624344); settings: CF bronchial epithelial cells, PAF-induced NFkB reporter inhibition, with PAF, run 1; at 79 µM (top of the series)
# [6] = as above; settings: CF bronchial epithelial cells, PAF-induced NFkB reporter inhibition, with PAF, run 2; at 79 µM (top of the series)
# [7] = test system: Rat fibroblasts (CREF); test: Peg3 promoter luciferase inhibitors, potency, dose response, cell-based, HeLa, CREF/GAPDH counter-screen panel (AID 624167); settings: CREF/GAPDH counter-screens; run 1, dose range 1, at 100 µM (top of the series)
# [8] = test system: Rat fibroblasts (CREF); test: as above; settings: CREF/GAPDH counter-screens; run 2, dose range 1, at 100 µM (top of the series)
# [9] = HIF-2a reporter inhibitor retest, confirmation, luminescence, 786-0 RCC cells (AID 651580;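 active means mean inhibition across four replicates of at least 40 percent at the single tested concentration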); settings: HIF-2a luciferase reporter luminescence, overnight, at 18.8 µM, stronger effect = higher value
# [10] = HIF-1a luciferase reporter signal reduction – MiaPaCa-2 cells, single concentration, counter-screen for HIF-2a inhibitor project, confirmation (AID 651589;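 active means mean inhibition of the reporter signal across four replicates at the single tested dose of 50% or more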); settings: MiaPaCa-2 HIF-1a luciferase reporter, desferoxamine, overnight; at 18.8 µM; stronger effect = higher value
structure (smiles),measurement,setting,value
Cc1ccccc1CN1Cc2cnnn2-c2ccccc2C1C#N (stereo not given),inhibition,[1],99.2%
same,inhibition,[2],98.3%
same,activity,[3],37.7%
same,activity,[4],78.2%
C=C1C(C)C2C(Cc3ccccc3)NC(=O)C23OC(=O)/C=C/C(O)CCCC(C)C/C=C/C3C1O (stereo not given),inhibition,[5],104%
same,inhibition,[6],103%
C=Cc1cc(OC)c2c(c1)c(=O)oc1c2cc(OC)c2c(O)ccc(C3OC(C)C(O)C(C)(O)C3O)c21 (stereo not given),inhibition,[1],101%
same,inhibition,[2],102%
same,inhibition,[7],25.3%
same,inhibition,[8],31.8%
CC(C)(C)n1nnnc1C(CCc1ccccc1)N1CCC(n2c(=O)[nH]c3ccccc32)CC1 (stereo not given),inhibition,[1],86.4%
same,inhibition,[2],92.6%
COc1cc2nc(CN3CC=C(c4ccccc4)CC3)[nH]c(=O)c2cc1OC,inhibition,[1],93.8%
same,inhibition,[2],45.3%
same,inhibition,[7],38.6%
same,inhibition,[8],26.4%
Cc1ccc(C)c(NP(=O)(Oc2ccccc2)Oc2ccccc2)c1,inhibition,[1],88.2%
same,inhibition,[2],96.7%
C[C@@H]1O[C@@H](O[C@@H]2C=C3CCC4C(CC[C@]5(C)[C@@H](c6ccc(=O)oc6)CC[C@]45O)[C@@]3(C)CC2)[C@H](O)[C@H](O)[C@H]1O (stereo not given in full),inhibition,[1],99.3%
same,inhibition,[2],98.5%
same,activity,[3],82.2%
same,activity,[4],91.8%
COc1cc2c(c(OC)c1OC)-c1ccc(O)cc1C(NC(C)=O)CC2 (stereo not given),inhibition,[5],-101%
same,inhibition,[6],0.843%
CCC1(OC(=O)CN)C(=O)OCc2c1cc1n(c2=O)Cc2cc3ccccc3nc2-1 (stereo not given),inhibition,[1],100%
same,inhibition,[2],96.5%
same,inhibition,[7],65.4%
same,inhibition,[8],72%
COC(COC(N)=O)C1=C(N2CC2)C(=O)C(C)=C(N2CC2)C1=O (stereo not given),inhibition,[1],102%
same,inhibition,[2],101%
same,inhibition,[7],100%
same,inhibition,[8],98.7%
CC1=CC2/C=C(\C)CCC(O)C(O)/C=C/C(=O)C23C(=O)NC(CC(C)C)C3C1C (stereo not given),inhibition,[1],102%
same,inhibition,[2],101%
same,inhibition,[7],100%
same,inhibition,[8],100%
same,activity,[3],95.3%
same,activity,[4],97.8%
O=Cc1cn(Cc2ccc(F)cc2)c2ccccc12,inhibition,[1],26.6%
same,inhibition,[2],60.7%
O=[N+]([O-])c1ccc(NC2CCN(Cc3ccccc3)CC2)c2ccncc12,inhibition,[1],102%
same,inhibition,[2],99%
CCN(CC)C(=O)Cn1cc(/C=C2\C(=O)NC(=O)N(c3ccccc3F)C2=O)c2ccccc21,inhibition,[1],102%
same,inhibition,[2],98.9%
CC[n+]1c(-c2ccccc2)c2cc(N)ccc2c2ccc(N)cc21,inhibition,[1],102%
same,inhibition,[2],102%
CC1=CC(O)C(O)C2(C)C1CC1OC(=O)C(O)C3C(C)C(O)C4(O)OCC13C42 (stereo not given),inhibition,[1],95.8%
same,inhibition,[2],93.3%
O=C1NC(=O)N(Cc2ccc(F)cc2)C(=O)/C1=C\C=C\c1ccco1,inhibition,[1],98.2%
same,inhibition,[2],99.4%
C=CC[C@@H](CC/C=C/C=C/CC/C=C\[C@@H]1CSC([C@@H]2C[C@@H]2C)=N1)OC,inhibition,[5],91.9%
same,inhibition,[6],64.9%
COc1ccc(C(c2nnnn2-c2c(C)cccc2C)N2CCC(n3c(=O)[nH]c4ccccc43)CC2)cc1 (stereo not given),inhibition,[1],63.7%
same,inhibition,[2],63.1%
COc1ccc(CNCCc2c(C)[nH]c3ccc(OC(F)(F)F)cc23)c(OC)c1,inhibition,[1],102%
same,inhibition,[2],101%
CC1=CC2OC3CC4OC(=O)C=CC=CC(C(C)O)OCC(O)C(C)CC(=O)OCC2(CC1O)C4(C)C31CO1 (stereo not given),inhibition,[1],101%
same,inhibition,[2],99.3%
same,activity,[3],92.3%
same,activity,[4],97.7%
O=Cc1cn(Cc2ccc([N+](=O)[O-])cc2)c2ccccc12,inhibition,[1],1.6%
same,inhibition,[2],29.8%
NC(=Nc1ccccc1)NN=Cc1c[nH]c2ccccc12,inhibition,[5],94.3%
same,inhibition,[6],116%
COc1ccc(-n2nnnc2C(c2cccs2)N2CCC(n3c(=O)[nH]c4ccccc43)CC2)cc1 (stereo not given),inhibition,[5],102%
same,inhibition,[6],102%
COc1ccc(-n2nnnc2C(c2cccc(OC)c2OC)N2CCC(n3c(=O)[nH]c4ccccc43)CC2)cc1 (stereo not given),inhibition,[5],99.3%
same,inhibition,[6],97.4%
Cc1c(C(=O)c2cccc3ccccc23)c2cccc3c2n1[C@H](CN1CCOCC1)CO3,inhibition,[5],104%
same,inhibition,[6],112%
COc1ccc(C(c2nnnn2-c2ccc(OC)cc2)N2CCC(n3c(=O)[nH]c4ccccc43)CC2)cc1 (stereo not given),inhibition,[5],98.8%
same,inhibition,[6],103%
N#CC1c2ccccc2-n2nncc2CN1Cc1cc(Cl)cc(Cl)c1 (stereo not given),inhibition,[5],91.8%
same,inhibition,[6],95.5%
same,activity,[3],55.8%
same,activity,[4],86.4%
C=C1C(=O)OC2CC3(C)OC3CCC(C)=CC(OC(C)=O)C12 (stereo not given),inhibition,[5],93.9%
same,inhibition,[6],99.9%
COc1cc2c(c(OC)c1O)-c1ccc(OC)c(=O)cc1C(NC(=O)C(F)(F)F)CC2 (stereo not given),inhibition,[5],-39.2%
same,inhibition,[6],24.5%
C[C@H]1CCCC(=O)CCC/C=C/c2cc(O)cc(O)c2C(=O)O1,inhibition,[5],102%
same,inhibition,[6],114%
COc1ccc(CC2NCC(O)C2OC(C)=O)cc1 (stereo not given),activity,[3],90.1%
same,activity,[4],93.8%
COC1C(O)C(C)OC(OC2CCC3(C=O)C(CCC4C3CCC3(C)C(C5=CC(=O)OC5)CCC43O)C2)C1O (stereo not given),inhibition,[9],40% (inactive)
same,inhibition,[10],105% (active)
same,activity,[3],85.2%
same,activity,[4],91.8%
COc1cc(C2c3cc4c(cc3CC3COC(=O)C32)OCO4)cc(OC)c1O (stereo not given),inhibition,[5],-31.2%
same,inhibition,[6],-1.25%
CCCCn1nnnc1C(CCc1ccccc1)N1CCC(n2c(=O)[nH]c3ccccc32)CC1 (stereo not given),inhibition,[5],89.5%
same,inhibition,[6],93%
COc1ccc(C[C@H]2NC[C@H](O)[C@H]2OC(C)=O)cc1,inhibition,[5],114%
same,inhibition,[6],106%
NC(=O)c1c(Br)n(C2OC(CO)C(O)C2O)c2ncnc(N)c12 (stereo not given),inhibition,[5],106%
same,inhibition,[6],116%
CCOC(=O)[C@]12Cc3ccccc3[C@H]1N(C1CCCCC1)C(=O)c1cc(OC)ccc12,inhibition,[9],93.2% (active)
same,inhibition,[10],106% (active)
same,activity,[3],85.5%
same,activity,[4],88%
